Test results published in PubChem BioAssay (NCI).
About 83,000 compounds went through this panel and 20% of them were active in at least one assay; those are over-represented in the sample as a whole.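 Growth was measured after 48 h exposure to one concentration of compound in 96-well plates. Values under 10 count as active.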 A number with no mark means an inactive call. Activity calls are given as the source filed them.

Test system: RPMI-8226 leukemia
Experiment: NCI-60 one-dose screen, 48 h (100 = growth as untreated, 0 = no growth, -100 = all killed)
Settings: 10 µM unless noted
Description: Growth inhibition of the RPMI-8226 human tumor cell line is measured as a screen for anti-cancer activity. Cells are grown in 96 well plates and exposed to the test compound for 48 hours. Compounds are tested at a single concentration, which is 10^-5 M for most compounds. The reported endpoint is percent growth (GI% or GIPRCNT), where numbers from 0 - 100% represent growth inhibition, and numbers from -100% - 0 represent cell death. For example, a value of 40 represents 60% growth inhibition. A value of 0 means no net growth occurred over the course of the experiment. A value of -40 indicates 40% of cells at the beginning of the experiment died by the end of the experiment. A value of -100 means all cells are dead at the end of the experiment.
NCI-60 Human Tumor Cell Lines Screen was performed using the standard one-dose NCI protocol, which is described in more detail at https://dtp.cancer.gov/discovery_development/nci-60/default.htm.
Compounds with GIPRCNT values below 10 were considered active. Activity score was based on GIPRCNT using the following formula: […]
Score is 0 for GIPRCNT values of 100 or above, 50 for GIPRCNT values of 0, and 100 for GIPRCNT values of -100.

SMILES | growth
O=c1oc2ccccc2cc1C1=NN=C(SCc2ccccc2)SC1 | 98.7%
Cc1cccc2c1NC(=O)C2(c1ccc(O)cc1)c1ccc(O)cc1 | 80.9%
CCS/C(Nc1ccccc1)=C(\C#N)C(=O)N/N=C/c1ccc(Cl)cc1Cl | 9.68% (active)
N#C/C(=C\c1ccc(-c2ccc(Cl)cc2)o1)C(=O)Nc1ncc(Cc2ccc(Cl)cc2)s1 | 85.2%
N#C/C(=C/c1ccc([N+](=O)[O-])cc1)n1nnc2cc(F)c(F)cc21 | -18.7% (active)
COC(=O)c1c2c(c(C)[n+]([O-])c1C)C(=O)C=C(NCc1ccc(OC)cc1)C2=O | -16.5% (active)
COc1ccc2nc(NC(=O)CSc3nnc4n3S(=O)(=O)c3ccccc3N4C)sc2c1 | 74.1%
COc1ccc(-c2cc(-c3ccc(Cl)cc3)c(C#N)c(=O)n2CCCCC(=O)Nc2ccccc2N)cc1 | 0.147% (active)
CN1C(=O)N(C)C2Nn3c(s/c(=C\c4ccc(C(F)(F)F)cc4)c3=O)=NC21 (stereo not given) | 106%
O=C1N(Cc2ccccc2Cl)c2ccccc2C12NN=C(c1cccc(Cl)c1)S2 (stereo not given) | 30.5%
O=C(Nc1ccc(NC(=O)c2cc(=O)[nH]c3ccccc23)cc1)Nc1cccc(C(F)(F)F)c1 | 74.4%
CCN1C(=O)N(CC)C2C1NN=c1s/c(=C\c3ccc(Cl)cc3Cl)c(=O)n12 (stereo not given) | 16.5%
O=C1NCCC12CCN(c1c(Cl)cncc1-c1ccc(O)cc1)CC2 | 85.5%
O=C(NCc1ccccc1)Nc1ccccc1CNc1nc(Nc2ccc(OCCN3CCCC3)cc2)ncc1Cl | 76.1%
COc1ccc(OC)c(C(=O)/C=C/c2cc3c(c(OC)c2OC)OCO3)c1 | 6.09% (active)
CC(=O)[C@@H]1CCC=C2CC[C@]3(C)[C@@H](CC[C@@H]4[C@@]5(C)CCCNC(C)(C)[C@@H]5CC[C@]43C)[C@H]21 | -49.2% (active)
COc1cc(-c2nc(SCC(C)C)nc(Nc3cccc4ccccc34)c2C#N)cc(OC)c1OC | 91.2%
COc1cc(-c2cc(-c3ccc(N(C)C)cc3)nc(N3CCC(O)CC3)c2C#N)cc(OC)c1OC | -5.93% (active)
C=CC(=O)NCc1ccc(Nc2nccc(-c3ccc(N4CCCC4)c(C#N)c3)n2)cc1 | 46.7%
C=C1C(=O)O[C@H]2[C@H]1CC/C(COC(=O)NCc1cc[nH]c1)=C\CC[C@@]1(C)O[C@@H]21 | 30.2%

SMILES | growth
CN1CCN(C(=O)OCc2ccc3c(Cl)cc(Cl)c(O)c3n2)CC1 | 42%
CCCC(O)Cn1ncc(C(=O)OCC)c1NC(=O)NCc1ccccc1F (stereo not given) | 67.4%
CCOC(=O)Cn1c(O)c(N=Nc2ccc(S(N)(=O)=O)cc2)c2cc(Br)ccc21 | 79.5%
CCOC(=O)c1c(C)nc2c(c1N)CC(=O)N2Cc1cc(F)cc(Cl)c1 | 71.7%
C/C(=N\NC(=O)c1ccccc1O)c1cccc(/C(C)=N/NC(=O)c2ccccc2O)n1 | 41.4%
CC(C)(C)n1cc(-c2ccnc(NCCNS(=O)(=O)c3cccc4ccccc34)c2)c(-c2cccc(F)c2)n1 | -31.8% (active)
Oc1c(Cl)cc(Cl)cc1/C=N/Nc1nnc(N/N=C/c2cc(Cl)cc(Cl)c2O)c2ccccc12 | 0.393% (active)
O=CC1(C2(C=O)c3ccccc3-c3ccccc32)c2ccccc2-c2ccccc21 | -24% (active)
N#Cc1nc(-c2ccccc2)oc1S(=O)(=O)N1CCOCC1 | 76.5%
CCOC(=O)C#Cc1c(C(=O)OCC)nnn1[C@@H]1O[C@H](CO)[C@H]2OC3(CCCCC3)O[C@H]21 | 14.2%
CCNC(=O)c1[nH]cc(-c2ccccc2)c1-c1cc(OC)c2c(c1OC)OCO2 | 99%
CCN(c1ccc(Cl)cc1)c1nc(-c2ccc([N+](=O)[O-])cc2)cs1 | 91.5%
O=C1c2cc(Cl)ccc2S(=O)(=O)c2c(NCCCNCCO)nc3ccccc3c21 | -22.2% (active)
O=C1/C(=C/c2ccc(Cl)c(Cl)c2)CN(C(=O)C(Cl)Cl)C/C1=C\c1ccc(Cl)c(Cl)c1 | -27.9% (active)
C[C@H](NC(=O)[C@@H](C)N)[C@H](Oc1ccc2c(cnn2-c2ccc(F)cc2)c1)c1ccc2c(c1)OCCO2 | 20.7%
CN(C)CCCn1c2c(c3ncccc3c1=O)C(=O)c1ccccc1-2 | 38.2%
CN(C)c1ccc(/C=C/C(=O)c2ccc(-n3cc(CN4CCN(c5cc6c(cc5F)c(=O)c(C(=O)O)cn6C5CC5)CC4)nn3)cc2)cc1 | -24.6% (active)
N#Cc1cccc(F)c1 | 113%
N#CCSc1nnc2n(Cc3ccccc3)c(=O)c3c4c(sc3n12)CCCC4 | -61.3% (active)
NC(=O)CCC(C(=O)O)N1C(=O)c2ccc(O)cc2C1=O (stereo not given) | 82.1%
